Measured values from PubChem BioAssay (EPA / NIEHS).
Several values for one entry are separate records, joined by “and”; a condition that tells them apart may be missing. Identical values can stand only once. Results filed as inconclusive are left out. The source holds several records for some structures; these can differ, active in one and inactive in another. Activity calls are given as the source filed them. The calls were made as follows, unless noted: active = hit-call score of the fitted dose curve at least 0.9, where 1 is the maximum; inconclusive = response in the unintended direction; inactive = score below 0.9.

Tests used:
[1] = Tanguay_ZF_120hpf_TRUN_legacy: (Legacy) Oregon State University Tanguay Lab 120 Hour Post-fertilization zebrafish Assay for Truncated Body (AID 2283655)
Outline: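 Tropical 5D wild-type embryos, dechorionated with pronase at 4 hpf, were placed singly in wells at 6 hpf and statically exposed at 28C until 120 hpf, final DMSO 0.64%. Truncated body was scored present/absent by brightfield microscopy.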

[2] = Tanguay_ZF_120hpf_NC_legacy: (Legacy) Oregon State University Tanguay Lab 120 Hour Post-fertilization zebrafish Assay for Notochord and Tail Malformation (AID 2283656)
Outline: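 Dechorionated 5D zebrafish, 1/well from 6 hpf; static exposure to 120 hpf, 28C, sealed, dark; final DMSO 0.64% v/v. NC scored binary (present/absent); dead embryos not scored. Fit vs DMSO baseline, gain direction.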

[3] = Tanguay_ZF_120hpf_TR_legacy: (Legacy) Oregon State University Tanguay Lab 120 Hour Post-fertilization zebrafish Assay for Touch Response (AID 2283667)
Outline: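 Tropical 5D wild-type zebrafish embryos were exposed statically in sealed, foil-covered plates at 28C until 120 hpf, with 0.64% (vol/vol) final DMSO. Touch response was scored as present or absent; embryos that died were not scored.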

[4] = CCTE_Padilla_ZF_144hpf_TERATOSCORE: (Legacy) CCTE's 144 Hour Post-fertilization zebrafish Assay Teratoscore, Padilla Lab (AID 2283679; active = hit-call score of the fitted dose curve at least 0.9, where 1 is the maximum; inactive = score below 0.9;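 as to AC50: zebrafish embryos with chorions exposed by immersion from 6-8 hpf to 5 dpf with daily renewal; teratogenicity score from eye scoring of death hatching and malformations at 144 hpf; higher score means more developmental defects relative to DMSO baseline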)
Outline: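 Larvae scored by eye at 144 hpf for death, hatching and malformations after a day in clean Hanks'. Before that, daily-renewed exposure at 80 uM (0.4% DMSO, 26C) from roughly 6-8 hpf through 5 dpf, 4 embryos per chemical.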

[5] = Tanguay_ZF_120hpf_ActivityScore_legacy: (Legacy) Oregon State University Tanguay Lab 120 Hour Post-fertilization zebrafish Assay Score for Activity (AID 2283742)
Outline: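 Tropical 5D wild-type zebrafish embryos, dechorionated with pronase at 4 hpf, were exposed singly from 6 hpf to 120 hpf statically at 28C in 0.64% DMSO. Malformations and mortality were scored as binary by brightfield, with the activity score combining 18 morphology components.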

[6] = Tanguay_ZF_120hpf_SWIM_legacy: (Legacy) Oregon State University Tanguay Lab 120 Hour Post-fertilization zebrafish Assay for Swim Bladder Malformation (AID 2283654);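 also: swim bladder malformation in each larva scored yes or no under brightfield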
Outline: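 Dechorionated Tropical 5D wild-type embryos, placed singly from 6 hpf, were statically exposed at 28C to 120 hpf with 0.64% DMSO final; swim bladder malformation was scored present/absent by brightfield microscopy, gain of signal relative to DMSO controls.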

[7] = test system: Thyroperoxidase (TPO), gene 54314; test: CCTE_Simmons_AUR_rTPO: CCTE's Amplex UltraRed Assay for Thyroperoxidase (TPO) Inhibition, Simmons Lab (AID 2283662);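 as to AC50: potency for loss of signal meaning inhibition of peroxidase activity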
Outline: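 Endpoint is decreased Amplex UltraRed fluorescence after a 30-min, 37C reaction of rat thyroid microsomes with 300 uM H2O2. Eight test concentrations (5 nM–87.5 uM final) in 0.5% DMSO, three biological replicates each.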

[8] = STM_H9_OrnithineISnorm_perc: Stemina devTOX quickPredict H9 human embryonic stem cell (hESC)-based Assay for Ornithine (ORN) Metabolite Biomarker, Normalized (AID 2283712; active = hit-call score of the fitted dose curve at least 0.9, where 1 is the maximum; inactive = score below 0.9;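 also: ornithine released into spent medium during last day measured by mass spectrometry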)
Outline: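 Cells: undifferentiated H9 hESC. Dosing: 72 h, media replaced every 24 h. Sample: final 24-h conditioned media, 40% acetonitrile. Read: UPLC-HRMS ornithine area vs 13C standard, % DMSO control.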

[9] = STM_H9_CystineISnorm_perc: Stemina devTOX quickPredict H9 human embryonic stem cell (hESC)-based Assay for Cystine (CYSS) Metabolite Biomarker, Normalized (AID 2283713; active = hit-call score of the fitted dose curve at least 0.9, where 1 is the maximum; inactive = score below 0.9)
Outline: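 Secreted cystine was measured by UPLC-HRMS in H9 hESC medium after 72h compound exposure with 24-hourly replenishment. Values are standard-normalized areas relative to 0.1% DMSO.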

[10] = STM_H9_OrnCyssISnorm_ratio: Stemina devTOX quickPredict H9 human embryonic stem cell (hESC)-based Assay for Ornithine (ORN):Cystine (CYSS) Ratio (AID 2283714)
Outline: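 Undifferentiated H9 hESCs were exposed to compound for 72h with media and chemical replaced every 24h. Final 24-h conditioned media were deproteinized and analysed by UPLC-HRMS. ORN and CYSS peak areas were normalized to C13 internal standards and the ratio taken versus 0.1% DMSO.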

[11] = CCTE_Simmons_CellTiterGLO_HEK293T: Viability Assessment in CCTE's Assays for Thyroperoxidase (TPO) Inhibition, Simmons Lab (AID 2283665);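 as to AC50: cells exposed to compound for 24 h before readout; actives reduce ATP signal below DMSO vehicle meaning cytotoxicity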
Outline: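 Cytotoxicity counter-screen: human HEK293T cells in low-serum (1% FBS) medium receive test chemical, 5 nM to 87.5 uM final, for 24 h; ATP is quantified by luciferase luminescence.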

[12] = read-out: solute carrier (SLC10A1), SLC10A1 (gene 6554); test: LTEA_HepaRG_SLC10A1: Life Technologies and Expression Analysis (LTEA) Assay for solute carrier (SLC10A1) using HepaRG (AID 2283657; active = hit-call score of the fitted dose curve at least 0.9, where 1 is the maximum; inactive = score below 0.9); conditions: mRNA level, 48 h; actives raise or lower the signal
Outline: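 Differentiated HepaRG cells were plated 48 h, then exposed in serum-free induction medium for 48 h to 8 concentrations (top 100 uM, half-log steps, 0.5% DMSO). SLC10A1 mRNA was quantified by qRT-PCR normalized to ACTB, GAPDH, POLR2A; bidirectional fit versus DMSO.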

[13] = read-out: matrix metalloproteinase-1 (MMP1), MMP1 (gene 4312); test: LTEA_HepaRG_MMP1: Life Technologies and Expression Analysis (LTEA) Assay for matrix metalloproteinase-1 (MMP1) using HepaRG (AID 2283658; active = hit-call score of the fitted dose curve at least 0.9, where 1 is the maximum; inactive = score below 0.9); conditions: mRNA level, 48 h; actives raise or lower the signal
Outline: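 Differentiated HepaRG cells, plated 48 h then switched to serum-free induction medium, were exposed in duplicate for 48 h to eight half-log concentrations up to 100 uM in 0.5% DMSO; MMP1 mRNA measured by qRT-PCR, normalized to ACTB, GAPDH, POLR2A.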

[14] = read-out: Cytochrome P450 (CYP24A1_1), CYP24A1 (gene 1591); test: LTEA_HepaRG_CYP24A1_1: Life Technologies and Expression Analysis (LTEA) Assay for Cytochrome P450 (CYP24A1_1) using HepaRG (AID 2283671; active = hit-call score of the fitted dose curve at least 0.9, where 1 is the maximum; inactive = score below 0.9); conditions: mRNA level, 48 h; actives raise or lower the signal
Outline: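 HepaRG, 48 h exposure, 8-pt half-log series from 100 uM in 0.5% DMSO, duplicates. Readout: TaqMan qRT-PCR of CYP24A1 mRNA, housekeeping-normalized (ACTB/GAPDH/POLR2A). Bidirectional curve fit vs DMSO baseline.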

[15] = CEETOX_H295R_MTT_cell_viability: Viability Assessment in the CeeTox HT-H295R MTT Assay (AID 2283718; active = hit-call score of the fitted dose curve at least 0.9, where 1 is the maximum; inactive = score below 0.9;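 as to AC50: curve fitted both ways so AC50 may mark viability loss or gain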)
Outline: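 H295R cells prestimulated 48 h with 10 uM forskolin, then exposed 48 h to test chemical (0.1% DMSO final). Viability by MTT (0.5 mg/ml, 4 h, 37 C), absorbance 570/650 nm; percent change versus DMSO, bidirectional fit.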

[16] = ArunA_CellTiter_hNC: Viability Assessment in the ArunA Biomedical's Oris Neural Crest (hNC) Cell Migration Assay (AID 2283752)
Outline: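 Viability of embryonic neural crest stem cells from the H9 line is scored 72 h after dosing, with DMSO as negative control and baseline. A drop in CellTiter Aqueous One signal indicates cytotoxicity.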

[17] = ArunA_Migration_hNP: ArunA Biomedical's Oris Neuroprogenitor (hNP) Cell Migration Assay (AID 2283754)
Outline: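 Human H9-derived hNP1 neuroprogenitors on Matrigel with LIF/bFGF, plated around seeding stoppers for 16 h at 37C; stoppers removed at start of 72 h chemical exposure. Calcein-AM staining, fluorescence 494/517 nm in detection zone; loss-of-signal vs DMSO; cytochalasin D control.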

Measured: AC50

O=C1C2(Cl)C3(Cl)C4(Cl)C(Cl)(Cl)C5(Cl)C3(Cl)C1(Cl)C5(Cl)C24Cl (configuration not stated)
inactive: [2]
active: [1] 15.2 µM | [3] 34.8 µM | [4] 3.4 µM | [5] 71 µM

O=C(O)C(F)(F)C(F)(F)C(F)(F)C(F)(F)C(F)(F)C(F)(F)F
active: [7] 16.5 µM
inactive: [6] | [2] | [7] | [3] | [5]

C=C(C)C(=O)[O][Sn]([CH2]CCC)([CH2]CCC)[CH2]CCC
inactive: [6] | [1] | [2] | [3]
active: [4] 0.0483 µM | [8] 0.494 µM | [9] 0.266 µM | [10] 0.441 µM | [5] 1.54 µM

CCC(C)(C)c1ccc(O)c(C(C)(C)CC)c1
inactive: [6] | [1] | [3] | [5]
active: [7] 4.15 µM | [11] 0.847 µM | [4] 4.87 µM and 4.82 µM

CN(C)N=O
inactive: [1] | [2] | [3] | [4] | [5]

Oc1cccc2cccnc12
inactive: [2] | [12] | [13] | [3] | [14]
active: [7] 18.4 µM and 15.9 µM | [11] 15.8 µM and 53.8 µM | [4] 4.78 µM | [5] 39.6 µM

C[C@@H]1C[C@@H]([C@H](O)CC2CC(=O)NC(=O)C2)C(=O)[C@@H](C)C1
active: [4] 6 µM | [8] 4.59 µM | [9] 0.92 µM | [10] 2.9 µM | [5] 17.9 µM
inactive: [1] | [15]

Cc1ccccc1N
inactive: [6] | [1] | [2] | [11] | [3] | [5]
active: [7] 2.19 µM and 2.51 µM

NC(=O)O
inactive: [6] | [1] | [2] | [12] | [13] | [3] | [14] | [4] | [5]

ClCC(Cl)CCl
not listed: [3] | [7] | [11] | [12] | [13] | [14] | [15]
inactive: all other assays above

CCOP(=S)(OCC)Oc1nc(Cl)c(Cl)cc1Cl
active: [7] 10.4 µM | [11] 17.9 µM | [4] 4.72 µM | [15] 93.2 µM
inactive: [1] | [2] | [3] | [5]

O=[N+]([O-])c1ccc(O)c([N+](=O)[O-])c1
inactive: [6] | [2] | [8] | [10]
active: [4] 4.96 µM | [9] 31.1 µM | [5] 29.6 µM

O=c1[nH]c(=O)[nH]c(=O)[nH]1
inactive: [1] | [2] | [3] | [4] | [5]

O=C(O)C(Cl)(Cl)Cl
not listed: [10] | [12] | [13] | [14] | [15] | [16] | [17]
inactive: all other assays above

CC(C)(OO)c1ccccc1
inactive: [6] | [1] | [5]

CC(C)(C)CC(C)(C)c1ccc(O)cc1
active: [7] 11.6 µM | [11] 9.53 µM | [4] 4.55 µM
inactive: [6] | [1] | [2] | [3] | [5]

O=C(Nc1ccc2[nH]ccc2c1)c1cc2cc(F)ccc2n1Cc1cccc(F)c1
inactive: [6] | [1] | [2] | [3] | [15] | [5]
active: [7] 1.62 µM | [11] 0.753 µM | [8] 3.5 µM | [9] 1.27 µM | [10] 1.28 µM

CC(C)(c1ccccc1)c1ccc(O)c(C(C)(C)c2ccccc2)c1
active: [7] 19.6 µM | [11] 5.35 µM | [4] 4.58 µM
inactive: [6] | [1] | [3] | [5]

C[C@]12CCC(=O)C[C@@H]1CC[C@@H]1[C@@H]2CC[C@]2(C)[C@@H](O)CC[C@@H]12
inactive: [1] | [2] | [3] | [15] | [5]
active: [4] 11.6 µM

O=C(O)C(F)(F)C(F)(F)C(F)(F)C(F)(F)C(F)(F)C(F)(F)C(F)(F)C(F)(F)C(F)(F)C(F)(F)F
active: [12] 47.8 µM | [4] 8.02 µM
inactive: [1] | [2] | [13] | [3] | [14] | [5]
